Over roughly 13,000 compounds, “IFI” has its median near 4; the highest 2% begin near 17. What follows is part of a selection rich in the highest values, with near analogues and random picks from the rest.
Experiment: GSK_TCMDC: Inhibition Frequency Index (IFI). The number of non-kinase HTS assays where a compound showed > 50 % inhibition, expressed as a percentage of the number of such assays in which the compound was tested
Type: functional

| SMILES | IFI [%] |
| --- | --- |
| COc1cc2ccccc2cc1CCNCCCCNCCc1cc2ccccc2cc1OC | 14.8 |
| Clc1ccc(/N=C(/NCCCCCCCN/C(=N\c2ccc(Cl)cc2)Nc2ccc(Cl)cc2)Nc2ccc(Cl)cc2)cc1 | 17.1 |
| CCCn1c(O)nnc1SCC(=O)Nc1cc(C(F)(F)F)ccc1Cl | 1.57 |
| COc1ccc(Cl)cc1C(=O)Nc1ccc(-c2nc3ccccc3[nH]2)cc1 | 6.52 |
| CC(C)Oc1ccc2ccccc2c1CNCCCCCCNCc1c(OC(C)C)ccc2ccccc12 | 18.5 |
| Nc1c2c(nc3ccc(NC(=O)c4ccccc4)cc13)CCCC2 | 2.86 |
| CCn1c(-c2nonc2N)nc2c(-c3cccc(NC(=O)Nc4ccc(C(F)(F)F)cc4)c3)ncc(OCCCN)c21 | 19.1 |
| COc1ccc(CCN(C)CCCCc2ccc(NC(=O)c3cccc4c(=O)c5cc(F)ccc5sc34)cc2)cc1OC | 10 |
| Cc1cc(N2CCCC2)nc(Nc2ccc(NC(=O)Nc3ccccc3)cc2)n1 | 16.2 |
| CN(C)Cc1cccc(-c2cnc(N)c(-c3nc4cc(S(C)(=O)=O)ccc4[nH]3)c2)c1 | 7.41 |
| Cc1cc(-c2ccc3c(c2)CCN(CCCOc2ccc4c(c2)CCN4C(=O)/C=C/c2ccccc2Cl)CC3)no1 | 10.8 |
| COc1ccc(O)c(C(=O)c2cc(C(=O)NC3CCCCC3)c(=O)n(C3CCCCC3)c2)c1 | 10.8 |
| CCn1c(-c2nonc2N)nc2c(-c3ccccc3)ncc(OCCCNCCCN3CCOCC3)c21 | 3.08 |
| COc1ccc(NC(=O)Nc2ccc(Nc3nc(C)cc(N4CCCC4)n3)cc2)cc1 | 11.8 |
| CN(C)c1ccc(OCCCCCCOc2ccccc2)cc1 | 0.72 |
| Cc1ccc2[nH]c(NC#N)nc2c1 | 0 |
| CN1CCN(Cc2cccc(Nc3nccc(Nc4ccc(Oc5ccccc5)cc4)n3)c2)CC1 | 3.01 |
| Clc1ccc(Cl)c2[nH]c(CNCCCNc3nc4ccccc4[nH]3)cc12 | 4.38 |
| CSc1ccc(CN2CCC(NC(=O)c3ccc(-c4cccc(C(F)(F)F)c4)s3)CC2)cc1 | 15.2 |
| CC1CN(c2cccc3c2nc(-c2cncc(C#N)c2)n3CCNCc2ccccc2)CC(C)O1 (stereo not drawn) | 0 |
| COc1cc2s/c(=N\C(=O)c3cccc([N+](=O)[O-])c3)n(C)c2cc1OC | 1.72 |
| O=C(Nc1ccc(C(=O)Nc2cccc(C3=NCCN3)c2)cc1)Nc1ccc(C2=NCCN2)cc1 | 3.57 |
| Cc1ccc(Nc2cc(C)nn2-c2nc(C)cc(O)n2)cc1 | 12.3 |
| CCCC(C(=O)OCCNC)(c1ccccc1)c1ccccc1 | 3.6 |

| SMILES | IFI [%] |
| --- | --- |
| CCOc1c(CNCCCCCCNCc2ccc3ccccc3c2OCC)ccc2ccccc12 | 22 |
| CCCCCOc1ccc(C(=NC)N(CCCCC)CCCCC)c2ccccc12 | 25.2 |
| N#Cc1cc(C(=O)c2cc(Br)ccc2O)cn(C2CCCCC2)c1=O | 2.78 |
| COc1ccc2ncc(F)c(CCN3CC(O)C(CNCc4ccccc4)C3)c2n1 (stereo not drawn) | 2.94 |
| COc1cc2nc(N3CCC(CNCc4ccc(-c5ccc(C(F)(F)F)cc5)cc4)CC3)nc(N)c2cc1OC | 17.1 |
| Cc1cccc(Nc2c(-c3cc(Br)ccc3O)nc3ncccn23)c1 | 8.7 |
| Cc1cc(=NN=CC=Cc2ccccc2)c2cc(F)ccc2[nH]1 | 0.75 |
| O=C(NCCc1ccccc1)N(Cc1ccc(-c2cccc(CN3CCNCC3)c2)cc1)C1CCN(Cc2ccccc2)CC1 | 6.67 |
| COc1cccc(NC(=O)Cn2c(C)c(C#N)c3ccccc32)c1 | 0 |
| CCCc1cc(=O)[nH]c(-n2nc(C)cc2NC(=O)CC(c2ccccc2)c2ccccc2)n1 | 12.2 |
| CCC(=O)Nc1ccc(Nc2nc(C)cc(N3CCCC3)n2)cc1 | 7.84 |
| COc1ccc(C(=O)NC(Nc2ccc([N+](=O)[O-])cc2)C(Cl)(Cl)Cl)cc1 (stereo not drawn) | 13.4 |
| CN1CCN(CC2(Nc3nccc(NCCc4cn(C)c5ccccc45)n3)CCCCC2)CC1 | 14.3 |
| O=S(=O)(NCCN1CCCC1)c1ccc(-c2cccc(CNCc3ccsc3)c2)s1 | 6.9 |
| CCCCCCN(CCCCCC)CC(O)c1c(OC)ccc2ccccc12 (stereo not drawn) | 5.93 |
| Nc1c(I)cc(C(=O)Nc2ccc3nc4c(c(N)c3c2)CCCC4)cc1I | 22.8 |
| Cc1cc(N[C@@H](Cc2ccccc2)C(=O)NC2CCCC2)nc(Nc2ccccc2)n1 | 7.32 |
| O=C(NC1CCN(Cc2ccc(F)cc2)CC1)c1ccc(-c2cccc(C(F)(F)F)c2)s1 | 24.6 |
| Nc1nccc2ccc(-c3ccsc3)cc12 | 10.1 |
| Fc1ccc2c(NN=Cc3ccc(Cl)cc3)ccnc2c1 | 0.74 |
| Cc1cc(=NN=Cc2ccc(Cl)cc2)c2ccccc2[nH]1 | 0.7 |
| C[C@H](Cc1ccc(C[C@@H](C)NCC(O)c2cc(Cl)c(N)c(Cl)c2)cc1)NCC(O)c1cc(Cl)c(N)c(Cl)c1 (stereo partly drawn) | 9.35 |
| CC1(C)NC(N)=NC(=N)N1OCc1cccs1 | 1.43 |
| CCn1c(-c2nonc2N)nc2c(-c3cccc(NC(=O)NC45CC6CC(CC(C6)C4)C5)c3)ncc(OCCCN)c21 | 16.7 |

| SMILES | IFI [%] |
| --- | --- |
| Cc1cc(NC2CCCC2)nc(Nc2ccc(F)cc2)n1 | 9.09 |
| COc1c(C2CCN(CCCCNC(=O)c3ccc(-c4ccc(Cl)cc4)cc3)CC2)ccc2c1C(C)(C)CCC2(C)C | 6.82 |
| O=C(Nc1ccc(C(F)(F)F)cc1)Nc1cccc([N+](=O)[O-])c1 | 19.1 |
| CCOC(=O)c1ccc(-c2cnc(N)c(-c3nc4cccc(C)c4[nH]3)c2)cc1 | 0.69 |
| OCCN1CCN(Cc2ccc(-c3cccc(-c4nc5cc(F)ccc5[nH]4)c3)cc2)CC1 | 3.92 |
| Oc1c(C(Nc2nc3ccccc3s2)c2ccc(OC(F)F)cc2)ccc2cccnc12 (stereo not drawn) | 9.4 |
| CCN1CCC(N(Cc2ccc(-c3ccc(C(F)(F)F)cc3)cc2)C(=O)Cn2nc(C)c(=O)cc2SCc2ccc(F)cc2)CC1 | 19.6 |
| COc1ccccc1CCNc1nc(C)cc(N[C@@H](Cc2ccccc2)C(=O)NCCCOC(C)C)n1 | 0 |
| Fc1ccc2[nH]c(-c3cccc(-c4ccc(CNCC5CCCO5)cc4)c3)nc2c1 (stereo not drawn) | 5.88 |
| C=CCOC(=O)N1CCC(CNCc2ccc(-c3ccc(-c4nc5ccccc5[nH]4)s3)cc2)C1 (stereo not drawn) | 11 |
| CC(C)(C)c1ccc(CN2CCC(NC(=O)c3ccc(-c4cccc(F)c4)s3)CC2)cc1 | 12.5 |
| Cc1cccc2nc(-c3cccc(-c4cccc(NC(=O)c5csnn5)c4)c3)[nH]c12 | 2.7 |
| N=C(Nc1cccc(Cc2ccccc2)n1)Nc1ncccn1 | 17.2 |
| COc1cc2ccccc2c(OC)c1CCNCCCCNCCc1c(OC)cc2ccccc2c1OC | 14.5 |
| O=C(Nc1ccc(C(F)(F)F)cc1)c1cc(Br)cnc1NCCCn1ccnc1 | 1.67 |
| CC(CN(C)C)C(=O)Nc1cccc(-c2ccc(-c3nc4cc(C(F)(F)F)ccc4[nH]3)cc2)c1 (stereo not drawn) | 6.31 |
| N=C(N)Nc1nc(-c2cccc(NC(=O)NCc3ccc(OC(F)(F)F)cc3)c2)cs1 | 3.79 |
| CN(C)Cc1cccc(-c2cc3c(-c4cnn(C)c4)c(Cl)cnc3[nH]2)c1 | 22.2 |
| CCOc1cc(N)c2nc3ccc([N+](=O)[O-])cc3cc2c1 | 6.47 |
| CC(C)COc1ccc(Cl)cc1Cc1ccc(-c2nc3cc(F)c(F)cc3[nH]2)o1 | 13.7 |
| Cc1cc(N[C@@H](Cc2ccccc2)C(=O)NCc2cccc(F)c2)nc(NCCc2cccs2)n1 | 12.8 |
| [O-][s+]1nc(NCCCN(Cc2cccs2)c2ccccn2)c(NCc2ccccc2)n1 (stereo not drawn) | 4.83 |
| COc1cc2nc(NCCc3cccc(Cl)c3)nc(NCc3ccccc3)c2cc1OC | 17.1 |
| CN1CCN(c2ccc(Nc3nccc(-c4c(-c5cccc(NC(=O)c6c(F)cccc6F)c5)nn5ccccc45)n3)cc2)CC1 | 9.35 |

| SMILES | IFI [%] |
| --- | --- |
| O=C(Nc1ccc(-c2oc(C(=O)NCCc3cccc(Cl)c3)cc2-c2ccncc2)cc1)Nc1cccc(Cl)c1 | 2.78 |
| O=C(/C=C/c1ccc(Cl)c(Cl)c1)NCC[C@@H]1C[C@H]1CCN1CCC(c2c[nH]c3ccccc23)CC1 | 12.3 |
| Cc1cnc(Nc2cccc(CCN3CCOCC3)c2)nc1NC(C)C | 17.2 |
| O=C(NCCc1ccccc1)N(Cc1ccccc1-c1ccc(CNCCc2ccccc2)cc1)C1CCN(Cc2ccccc2)CC1 | 7.86 |
| CCOC(=O)c1ccc(NC(=O)N[C@H]2CCN(CCCCCNC(=O)/C=C/c3ccc(Cl)c(Cl)c3)C2)cc1 | 7.91 |
| c1ccc(COc2ccc(C3CCCCC3)cc2)nc1 | 2.9 |
| O=[N+]([O-])c1ccc(N/C(=N\c2ccccc2Br)NC2CCCc3ccccc32)c(O)c1 (stereo not drawn) | 4.17 |
| COc1ccc(-c2nccc(NC(=N)NCc3ccccc3)n2)cc1 | 10.7 |
| CN(C)c1ccc(CN2CCC(NC(=O)c3ccc(-c4cccc(Cl)c4)s3)CC2)cc1 | 17.9 |
| Fc1ccc2[nH]c(-c3cccc(-c4cccc(CN5CCN(c6ccncc6)CC5)c4)c3)nc2c1 | 13.6 |
| COc1ccc(NCCCNc2ccnc3ccccc23)cc1 | 17.5 |
| Cc1cccn2c(=O)c3cc(C(=O)NCCc4ccccc4)c(=N)n(CCCOC(C)C)c3nc12 | 4.3 |
| CCN(CCNS(C)(=O)=O)c1ccc(N)c(C)c1 | 7.32 |
| CCn1c(-c2nonc2N)nc2c(-c3cccc(NC(=O)NCc4ccccc4)c3)ncc(OCCCN)c21 | 12.9 |
| CNc1ccc(CNCc2ccc(-c3ccc(-c4nc5cc(C(F)(F)F)ccc5[nH]4)cc3)cc2)cc1 | 14.1 |
| CN(C)C(CNC(=O)c1cc(-c2ccncc2)c(-c2ccc(NC(=O)Nc3cccc(Cl)c3)cc2)o1)c1ccccc1 (stereo not drawn) | 8.11 |
| C=CCOC(=O)N1CCC(CNCc2ccc(-c3cccc(-c4nc5cc(F)ccc5[nH]4)c3)cc2)C1 (stereo not drawn) | 2.91 |
| CC1(C)N=C(N)N=C(N)N1OCCCc1ccccc1 | 4.35 |
| CCN(CC)CCN(Cc1ccc(-c2ccc(C(F)(F)F)cc2)cc1)C(=O)Cn1c(CCc2cccc(F)c2F)nc(=O)c2ccccc21 | 8.39 |
| c1ccc2c(NCCCCCCCCNc3ccnc4ccccc34)ccnc2c1 | 8.27 |
| O=C(NCCCCN1CCC(c2ccc(-c3ccco3)cc2)CC1)c1ccc(NC(=O)c2ccc(Cl)cc2)cc1 | 5.98 |

From ChEMBL document CHEMBL1157539, “Thousands of chemical starting points for antimalarial lead identification” (Nature, 2010)
